Screening results as filed in PubChem.
Pf growth 96h – inhibits malaria parasite growth, 96 h; P. falciparum luciferase reporter growth, 96 h; Potency, µM (top dose mostly 28.7 µM), without a hit: at the highest dose activity change, negative = inhibition, hits mostly inhibitors; 320,000 compounds, 6.9% hits; AID 504834; also: % is scaled to controls: 0 for no effect and ±100 for the full control effect
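Cell-based qHTS: luciferase-tagged P. falciparum in erythrocytes (2% hematocrit, 0.05% parasitemia final) incubated with compounds for 96 hours, 37 C, 5% CO2; luciferase detection reagent then added and luminescence measured.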
NS1 function inh – blocks influenza NS1 protein function. Potency, µM (highest dose often 46.1 µM), for the others: top-dose activity, positive = more growth. 270,000 compounds, 0.4% hits. AID 2326; calls by dose curve; also: actives are rising curves; nearly all actives have a fitted effect of over 50% in size
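OD600 was taken as the measure of yeast growth restored by compound in an NS1-expressing S. cerevisiae strain. Cells had been washed out of glucose medium and diluted 1:100 into galactose -URA medium, pH 6.0.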
HCV inh – HCV inhibition | Huh7.5.1 HCVcc-Cre infection, luciferase reporter, 44 h | 340,000 compounds, 3.4% hits | Potency, µM (top dose mostly 41.8 µM), inactives show at the highest dose activity change, negative = inhibition, usual class: inhibitors | AID 651820; also: % is scaled to controls: 0 for no effect and ±100 for the full control effect
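Infectious HCV cell culture screen: compound-treated cells (1,000/well, pre-plated 4 h) are infected with HCVcc-Cre at roughly 0.5 moi and grown 44 h. Infection is quantified by luciferase signal after 15 min substrate incubation at room temperature.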
Pf growth 48h – inhibits P. falciparum growth in the first generation, 48 h; Potency, µM (doses to about 28.7 µM), without a hit: at the highest dose activity change, negative = inhibition, hits mostly inhibitors; P. falciparum luciferase growth in erythrocytes, 48 h; 310,000 compounds, 5.9% hits; also: % is scaled to controls: 0 for no effect and ±100 for the full control effect
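Firefly luciferase activity from engineered P. falciparum reports growth; inhibitors lower the luminescent signal. Cultures contained 2% hematocrit erythrocytes at 0.1% final parasitemia.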
Vaccinia Venus – vaccinia inhibition (Venus reporter) | Vaccinia virus Venus reporter expression, fluorescence | Potency, µM (highest dose often 36.5 µM), inactives show at the top dose activity change, negative = inhibition, actives largely listed as inhibitors | 330,000 compounds, 0.46% hits | AID 720580; calls by dose curve; tested in A549 cells; also: % is scaled to controls: 0 for no effect and ±100 for the full control effect; nearly all actives have a fitted effect of over 30% in size
VACV mCherry inh – vaccinia inhibition (mCherry reporter); 310,000 compounds, 0.63% hits; Potency, µM (top dose mostly 36.5 µM), for the others: at the top dose activity change, negative = inhibition, usual class: inhibitors; Vaccinia virus mCherry reporter infection, fluorescence; calls by dose curve; tested in A549 cells; also: % is scaled to controls: 0 for no effect and ±100 for the full control effect; nearly all actives have a fitted effect of over 35% in size
Starred values were filed as active, the others as inactive; i = inactive; u = inconclusive; x = not tested or not shown; ! = not active in a repeat; [ ] = remark or other dose. Compounds with a hit are over-represented: about 11% of the library has one in this group of screens. Unless noted, calls follow the shape of the dose curve; as a rule, active = well fitted inhibition curve with a large enough effect; inconclusive = small, poorly fitted or top-dose-only effect, or another doubt; inactive = no such curve, though single readings can be large or run the other way. Potency is read from the fitted curve at half-maximal effect.

SMILES	Pf growth 96h	NS1 function inh	HCV inh	Pf growth 48h	Vaccinia Venus	VACV mCherry inh
O=C(CSc1ccc(Cl)cc1)N/N=C/c1ccc([N+](=O)[O-])o1	u	-50.9%	-15.7%	u	x	x
COc1ccc(N/C(=C(/C(Cl)=C(Cl)Cl)[N+](=O)[O-])n2nnc3ccccc32)cc1OC	14.7µM*	11.2%	x	x	x	x
O=C(CSc1nnc(-c2ccccc2Br)o1)N1CCc2ccccc2C1	3.29µM*	-82.7%	-2.9%	8.1%	-14.5%	-13.8%
COC(=O)c1cn(NC(=O)c2ccc(OC)c(OC)c2)c(=O)c2ccccc12	13.1µM*	5.0%	3.3%	u	-8.9%	-10.4%
Cc1sc2ncnc(NC3CCN(Cc4ccccc4)CC3)c2c1C	-8.1%	0.7%	1µM*	-13.9%	u	u
Cc1nn(C)c(C)c1/C=C(\C#N)S(=O)(=O)c1ccc(F)cc1	x	x	x	x	-7.9%	-20.1%
Cc1[nH]c(=O)[nH]c1C(=O)CCCCC(=O)O	26.4%	10.1%	13.5%	2.5%	-10.6%	-3.3%
O=C(c1ccc2c(c1)OCO2)C1CCCN(Cc2ccc3cccc(F)c3n2)C1 (stereo not given)	17.7%	-0.9%	u	-2.7%	4.9%	-9.2%
Cc1cccc(N2N=C(C(=O)O)CCC2=O)c1	u	1.9%	14.3%	9.28µM*	x	x
COCCNC(=O)c1c(CS(=O)(=O)c2ccccc2)noc1C(=O)NCc1ccccc1	u	x	1.4%	u	-13.8%	-14.1%
COc1cc(NC(=O)CN2c3cccc4cccc(c34)S2(=O)=O)cc(OC)c1OC	u	-15.3%	11.2µM*	13.2%	u	u
COc1cc(OC)c2c(-c3ccccc3)cc(=O)oc2c1C(CC(=O)N1CCOCC1)c1ccc(N(C)C)cc1 (stereo not given)	u	-46.7%	-17.5%	7.38µM*	-20.1%	-9.7%
O=C(NC(=S)Nc1ccc2c(c1)OCCO2)c1ccccc1	15.5%	-38.0%	-23.1%	-10.4%	x	x
CCOc1ccc(NC(=O)CN(C)C(=O)CCCOc2ccc(Br)cc2)cc1OCC	u	x	u	-30.4%	-24.9%	-14.3%
CC(=O)Nc1sc2c(c1C#N)CC(C)(C)NC2(C)C	x	5.9%	-9.8%	9.3%	x	x
CCOc1ccc(CN(C)C(=O)CN2C(=O)NC3(CCCc4ccccc43)C2=O)cc1 (stereo not given)	1.17µM*	x	u	u	x	x
Cc1ccc(C)c(COC(=O)c2cc([N+](=O)[O-])ccc2N2CCOCC2)c1	u	x	12.6µM*	u	-21.0%	u
CC(C)Sc1nc(SCC(=O)NCc2ccco2)c2c3c(sc2n1)COC(C)(C)C3	2.62µM*	2.0%	u	u	-18.2%	i
COc1cc(NC(=O)c2ccc(N)nc2)cc(C(=O)Nc2cccc(C(F)(F)F)c2)c1	0.738µM*	-0.3%	-1.1%	0.738µM*	-20.9%	u
O=C(NCCN1CCOCC1)c1cc(-c2ccc(Cl)s2)nc2ccccc12	11.9%	-1.8%	-0.5%	9.4%	2.9%	-12.2%
Cc1cccc(CN2CCN(C(c3ccccc3)c3ccc(Cl)cc3)CC2)c1 (stereo not given)	9.28µM*	-10.7%	u	u	-12.7%	-6.4%
CCOC(=O)c1c(C)[nH]c(C)c1S(=O)(=O)N(C)CC(=O)Nc1ccccc1	u	7.9%	3.2%	-3.9%	x	x
CCN(CC)CCCNC(=O)c1cn(CC)c2cc(N3CCN(C(=O)c4ccco4)CC3)c(F)cc2c1=O	u	-7.9%	4.0%	7.38µM*	x	x
COc1ccc(/C(O)=C/c2nc3ccccc3n(-c3ccccc3)c2=O)cc1	-21.9%	4.6%	-6.1%	x	-16.0%	x
CC(=O)Nc1ccc(S(=O)(=O)Oc2ccc(N3C(=O)C4CCCCC4C3=O)cc2)cc1 (stereo not given)	38.8%	-14.0%	-25.3%	-1.0%	x	x
SMILES	Pf growth 96h	NS1 function inh	HCV inh	Pf growth 48h	Vaccinia Venus	VACV mCherry inh
c1ccc(CCNc2ccnc3cc4ccccc4cc23)cc1	49.1%	x	6.31µM*	0.522µM*	u	u
O=C1c2ccccc2NC2CCCCCN12 (stereo not given)	u	-1.7%	-10.2%	-16.0%	-5.0%	-16.8%
COc1ccc(CCNC(=O)COC(=O)c2cnc(C)cn2)cc1OC	x	12.4%	1.7%	12.0%	-2.1%	-9.5%
COc1ccc(CCNC(=O)c2ccc(Cn3c(SCC(=O)NCCC(C)C)nc4cc5c(cc4c3=O)OCO5)cc2)cc1OC	x	x	x	x	-41.9%	-21.7%
COc1cc2ccccc2cc1C(=O)Nc1nccs1	78.1%	-52.4%	11.2µM*	149.1%	-6.9%	17.2%
O=C(Nc1ccc(C(=O)N2CCN(c3ccncc3)CC2)cc1)c1ccc(Br)o1	x	x	x	x	6.3%	0.3%
COc1ccc(/C=C/C(=O)Nc2ccc(S(=O)(=O)N3CCOCC3)cc2)c(OC)c1	9.28µM*	x	10µM*	9.28µM*	x	x
CCC(C)NC(=O)c1ccccc1NC(=O)c1ccc(CSc2ccccc2)cc1 (stereo not given)	-0.1%	2.0%	-6.0%	11.7µM*	-16.4%	-12.1%
COc1ccc(C)cc1NC(=O)CCCN1C(=O)CCC1=O	12.8%	-3.7%	u	x	x	x
Cc1cc(NC(=O)c2c(F)cccc2Cl)n(-c2nc3ccccc3[nH]2)n1	x	-11.1%	14.1µM*	10.4µM*	u	-21.6%[1.46 µM]
CCCCCn1c(CCNC(=O)c2cccs2)nc2ccccc21	-18.8%	-49.6%	u	u	-19.5%	-15.4%
CN1CCN(S(=O)(=O)c2ccc(NC(=O)c3csc4ccccc34)cc2)CC1	x	-6.2%	10µM*	4.65µM*	x	x
COC(=O)c1sccc1S(=O)(=O)N(CC(=O)Nc1cccc(C)c1C)c1ccc(C)c(C)c1	x	x	x	x	4.1%	-6.8%
COc1ccc(-c2noc(CNC(=O)CCN3C(=O)[C@H]4CC=CC[C@H]4C3=O)n2)cc1	11.7µM*	-7.0%	5.8%	-9.0%	x	x
Cn1c(SCC(=O)NCc2ccco2)nnc1-c1ccc(S(=O)(=O)N2CCOCC2)cc1	11.7µM*	6.1%	18.1%	-10.2%	-5.1%	u
Cc1ccc(NC(=O)CSCC(=O)Nc2cc(C(F)(F)F)ccc2N2CCOCC2)cc1	u	x	-11.6%[8.37 µM]	u	u	u
COc1ccc2cc(C(C)C(=O)Nc3cccc(S(=O)(=O)N(C)C)c3)ccc2c1 (stereo not given)	u	-3.1%	25.1µM*	u	u	-22.3%
O=C(CCCn1c(=S)[nH]c2cc3c(cc2c1=O)OCO3)N1CCN(c2ccc(Cl)cc2)CC1	50.7%	u	12.6µM*	-29.5%	x	x
CCOC(=O)N1CCC(C(=O)NNC(=O)c2ccc(Cl)cc2Cl)CC1	10.4µM*	7.8%	11.2%	17.4%	x	x
CCOc1ccc(S(=O)(=O)N2CCN(C(=S)NC3CC3)CC2)cc1	u	x	-29.4%	4.15µM*	-19.5%	-23.0%
COCCN(Cc1cc2cc(C)ccc2[nH]c1=O)S(=O)(=O)c1ccc(Cl)cc1	7.1%	9.0%	u	-11.3%	0.0%[7.34 µM]	i[7.34 µM]
CCN(CC)CCN1C(=O)C(=O)/C(=C(/O)c2cccc(OC)c2)C1c1ccccn1 (stereo not given)	11.7µM*	-4.5%	5.3%	u	-10.0%	-8.0%
Cc1ccccc1NC(=O)NNC(=O)COc1ccc2ccccc2c1	u	6.7%	23.7%	-2.6%	0.2%	-13.5%
